Laboratory results reported in PubChem BioAssay (NCI).
About 79,000 compounds went through this panel and 15% of them were active in at least one assay; those are over-represented in the sample as a whole. Values without a mark were called inactive. The source made the active and inactive calls. No stated cut-off is given here; in the data, active means growth inhibition above about 70%; inactive means the rest.

Legend:
[1] = NCI Yeast Anticancer Drug Screen. Data for the rad52 strain (AID 147);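 further: 0% = growth of vehicle-treated control cultures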; conditions: S. cerevisiae rad52 mutant growth inhibition, active compounds read high
How it was run: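 Yeast strain carrying a DNA damage repair alteration was exposed to test compounds. Growth inhibition was measured relative to vehicle-treated controls.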

[2] = NCI Yeast Anticancer Drug Screen. Data for the wt1 strain (AID 149);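 further: 0% = growth of vehicle-treated wt1 cultures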; conditions: S. cerevisiae wt1 strain (SPY 50644) growth inhibition, active compounds read high
How it was run: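 Yeast wt1 strain exposed to compounds; growth inhibition measured relative to vehicle-treated controls.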

[3] = NCI Yeast Anticancer Drug Screen. Data for the rad50EPP+ strain (AID 151);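 further: 0% = growth of vehicle-treated control cultures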; conditions: S. cerevisiae rad50 mutant strain, active compounds read high
How it was run: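 Yeast strain carrying rad50 alteration (rad50EPP+) exposed to compounds; growth inhibition measured relative to vehicle-treated controls.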

[4] = NCI Yeast Anticancer Drug Screen. Data for the mgt1 strain (AID 153); conditions: S. cerevisiae mgt1 mutant growth inhibition, active compounds read high
How it was run: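 Yeast mgt1 strain (DNA repair/cell-cycle alteration panel) exposed to compounds; growth inhibition measured relative to vehicle-treated controls.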

[5] = NCI Yeast Anticancer Drug Screen. Data for the rad50 strain (AID 155);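 further: 0% = growth of vehicle-only cultures of the same strain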; conditions: S. cerevisiae rad50 strain growth inhibition, active compounds read high
How it was run: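 Yeast carrying a defined DNA repair defect were exposed to test compounds, and growth was compared with vehicle-treated controls to give percent inhibition.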

[6] = NCI Yeast Anticancer Drug Screen. Data for the mec2-1 strain (AID 157); conditions: S. cerevisiae mec2-1 strain, active compounds read high
How it was run: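 mec2-1 yeast strain, carrying an alteration in DNA damage repair or cell cycle control, was exposed to compounds; growth inhibition was measured relative to vehicle-treated controls.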

[7] = NCI Yeast Anticancer Drug Screen. Data for the rad14 strain (AID 159);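 further: 0% = growth of vehicle-treated control cultures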; conditions: S. cerevisiae rad14 strain growth inhibition, active compounds read high
How it was run: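 Yeast cells carrying a defined DNA-repair defect were exposed to compounds, and growth inhibition was calculated relative to vehicle-treated control cultures.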

[8] = NCI Yeast Anticancer Drug Screen. Data for the sgs1 mgt1 strain (AID 161);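 further: 0% = growth of cultures given vehicle only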; conditions: S. cerevisiae sgs1 mgt1 strain, active compounds read high
How it was run: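 Compounds are added to genetically altered yeast, and growth is compared with cultures given vehicle alone to give percent inhibition.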

[9] = NCI Yeast Anticancer Drug Screen. Data for the CLN2oe strain (AID 163);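 further: 0% = growth of vehicle-only control cultures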; conditions: S. cerevisiae CLN2oe strain, active compounds read high
How it was run: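 Yeast cells carrying a defined cell-cycle control alteration were exposed to test compounds. Growth inhibition was scored against vehicle-treated control cultures.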

[10] = NCI Yeast Anticancer Drug Screen. Data for the cln2 rad14 strain (AID 165);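 further: 0% = growth equal to vehicle treated cultures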; conditions: S. cerevisiae cln2 rad14 strain, active compounds read high
How it was run: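 Yeast carrying cln2 and rad14 alterations (cell cycle control and DNA damage repair) were exposed to compounds. Growth inhibition was measured against vehicle-treated controls.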

[11] = NCI Yeast Anticancer Drug Screen. Data for the bub3 strain (AID 167); conditions: S. cerevisiae bub3 mutant strain, active compounds read high
How it was run: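 Compounds were applied to a genetically altered yeast strain carrying a cell-cycle control defect. Growth inhibition was scored against vehicle-treated controls.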

[12] = NCI Yeast Anticancer Drug Screen. Data for the wt2 strain (AID 169);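 further: 0% = growth of vehicle-treated yeast cultures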; conditions: S. cerevisiae wt2 strain growth inhibition, active compounds read high
How it was run: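 Yeast cells were exposed to test compounds, and growth inhibition was measured relative to vehicle-treated controls.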

[13] = NCI Yeast Anticancer Drug Screen. Data for the mlh1 strain (AID 171);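 further: 0% = growth of vehicle-treated control cultures of the same strain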; conditions: S. cerevisiae mlh1 strain growth inhibition, active compounds read high
How it was run: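 Yeast carrying a defined genetic alteration in DNA damage repair or cell cycle control were exposed to test compounds. Growth inhibition was measured relative to vehicle-treated controls.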

[14] = NCI Yeast Anticancer Drug Screen. Data for the sgs1 strain (AID 173);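 further: 0% = growth of vehicle-only control cultures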; conditions: S. cerevisiae sgs1 mutant, active compounds read high
How it was run: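 Yeast mutant strains carrying defined defects in DNA damage repair or cell cycle control were exposed to test compounds. Growth inhibition was scored against vehicle-treated controls.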

[15] = NCI Yeast Anticancer Drug Screen. Data for the mlh1 rad18 strain (AID 175); conditions: S. cerevisiae mlh1 rad18 strain growth inhibition, active compounds read high
How it was run: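 Growth inhibition of the yeast strain was measured after compound exposure and expressed relative to vehicle-treated controls. The strain carries defined defects in DNA damage repair.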

[16] = NCI Yeast Anticancer Drug Screen. Data for the rad18 strain (AID 177); conditions: S. cerevisiae rad18 mutant growth inhibition, active compounds read high
How it was run: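 Yeast carrying a defined DNA damage repair alteration were exposed to compounds. Growth inhibition was expressed relative to vehicle-treated controls.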

[17] = at 5.0 µM (retest, dose inferred, filed as 0.5)
[18] = at 50.0 µM (retest, dose inferred, filed as 5.0)

Q: With `CC1(Cl)CC(O)C2(CC1Br)C1(C)OC1C1OC1(Br)C2(C)C` (stereo not drawn) as the molecule, how does the growth inhibition ([1]; at 1.2 µM) read?
A: The growth inhibition was 14%.

Q: And the growth inhibition ([1]; at 3.7 µM)?
A: The growth inhibition was 19%.

Q: What about the growth inhibition ([1]; at 11.0 µM) of the same molecule?
A: The growth inhibition was 31%.

Q: What about the growth inhibition ([1]; at 33.0 µM) of the same molecule?
A: The growth inhibition was 66%.

Q: What about the growth inhibition ([1]; at 100.0 µM) of the same molecule?
A: Its growth inhibition is 98% (active).

Q: What about the growth inhibition ([2]; at 1.2 µM) of the same molecule?
A: The growth inhibition was 1%.

Q: And the growth inhibition ([2]; at 3.7 µM)?
A: Its growth inhibition is -20%.

Q: What about the growth inhibition ([2]; at 11.0 µM) of the same molecule?
A: The growth inhibition was -2%.

Q: What about the growth inhibition ([2]; at 33.0 µM) of the same molecule?
A: Its growth inhibition is 60%.

Q: And the growth inhibition ([2]; at 100.0 µM)?
A: The growth inhibition was 98% (active).

Q: What about the growth inhibition ([3]; at 1.2 µM) of the same molecule?
A: Its growth inhibition is -9%.

Q: What about the growth inhibition ([3]; at 3.7 µM) of the same molecule?
A: The growth inhibition was -12%.

Q: And the growth inhibition ([3]; at 11.0 µM)?
A: The growth inhibition was -21%.

Q: And the growth inhibition ([3]; at 33.0 µM)?
A: Its growth inhibition is 2%.

Q: What about the growth inhibition ([3]; at 100.0 µM) of the same molecule?
A: The growth inhibition was 73% (active).

Q: And the growth inhibition ([4]; at 1.2 µM)?
A: The growth inhibition was -18%.

Q: What about the growth inhibition ([4]; at 3.7 µM) of the same molecule?
A: The growth inhibition was -14%.

Q: What about the growth inhibition ([4]; at 11.0 µM) of the same molecule?
A: The growth inhibition was -1%.

Q: And the growth inhibition ([4]; at 33.0 µM)?
A: Its growth inhibition is 74% (active).

Q: And the growth inhibition ([4]; at 100.0 µM)?
A: The growth inhibition was 98% (active).

Q: And the growth inhibition ([5]; at 1.2 µM)?
A: The growth inhibition was -8%.

Q: What about the growth inhibition ([5]; at 3.7 µM) of the same molecule?
A: Its growth inhibition is -12%.

Q: What about the growth inhibition [5, 17] of the same molecule?
A: Its growth inhibition is 12%.

Q: What about the growth inhibition ([5]; at 11.0 µM) of the same molecule?
A: Its growth inhibition is 1%.

Q: And the growth inhibition ([5]; at 33.0 µM)?
A: The growth inhibition was 73% (active).

Q: What about the growth inhibition [5, 18] of the same molecule?
A: The growth inhibition was 79% (active).

Q: What about the growth inhibition ([5]; at 50.0 µM) of the same molecule?
A: Its growth inhibition is 62.6%.

Q: And the growth inhibition ([5]; at 100.0 µM)?
A: The growth inhibition was 97% (active).

Q: And the growth inhibition ([6]; at 1.2 µM)?
A: The growth inhibition was -29%.

Q: What about the growth inhibition ([6]; at 3.7 µM) of the same molecule?
A: Its growth inhibition is -21%.

Q: What about the growth inhibition [6, 17] of the same molecule?
A: The growth inhibition was 0%.

Q: What about the growth inhibition ([6]; at 11.0 µM) of the same molecule?
A: The growth inhibition was -23%.

Q: And the growth inhibition ([6]; at 33.0 µM)?
A: Its growth inhibition is 39%.

Q: And the growth inhibition [6, 18]?
A: The growth inhibition was 53%.

Q: And the growth inhibition ([6]; at 50.0 µM)?
A: The growth inhibition was 59.2%.

Q: And the growth inhibition ([6]; at 100.0 µM)?
A: Its growth inhibition is 98% (active).

Q: And the growth inhibition ([7]; at 1.2 µM)?
A: Its growth inhibition is -18%.

Q: And the growth inhibition ([7]; at 3.7 µM)?
A: The growth inhibition was -14%.

Q: What about the growth inhibition ([7]; at 11.0 µM) of the same molecule?
A: The growth inhibition was -23%.

Q: And the growth inhibition ([7]; at 33.0 µM)?
A: Its growth inhibition is 61%.

Q: And the growth inhibition ([7]; at 100.0 µM)?
A: The growth inhibition was 97% (active).

Q: And the growth inhibition [8, 17]?
A: The growth inhibition was 2%.

Q: And the growth inhibition [8, 18]?
A: Its growth inhibition is 86% (active).

Q: What about the growth inhibition ([8]; at 50.0 µM) of the same molecule?
A: Its growth inhibition is 67.8%.

Q: What about the growth inhibition ([9]; at 1.2 µM) of the same molecule?
A: The growth inhibition was 2%.

Q: What about the growth inhibition ([9]; at 3.7 µM) of the same molecule?
A: Its growth inhibition is 3%.

Q: What about the growth inhibition ([9]; at 11.0 µM) of the same molecule?
A: Its growth inhibition is 5%.

Q: What about the growth inhibition ([9]; at 33.0 µM) of the same molecule?
A: Its growth inhibition is 31%.

Q: And the growth inhibition ([9]; at 100.0 µM)?
A: Its growth inhibition is 98% (active).

Q: What about the growth inhibition [10, 17] of the same molecule?
A: The growth inhibition was 33%.

Q: What about the growth inhibition [10, 18] of the same molecule?
A: Its growth inhibition is 58%.

Q: And the growth inhibition ([10]; at 50.0 µM)?
A: Its growth inhibition is 42.5%.

Q: What about the growth inhibition ([11]; at 1.2 µM) of the same molecule?
A: Its growth inhibition is -15%.

Q: And the growth inhibition ([11]; at 3.7 µM)?
A: The growth inhibition was 1%.

Q: And the growth inhibition [11, 17]?
A: The growth inhibition was 29%.

Q: What about the growth inhibition ([11]; at 11.0 µM) of the same molecule?
A: The growth inhibition was 1%.

Q: And the growth inhibition ([11]; at 33.0 µM)?
A: The growth inhibition was 35%.

Q: What about the growth inhibition [11, 18] of the same molecule?
A: Its growth inhibition is 89% (active).

Q: What about the growth inhibition ([11]; at 50.0 µM) of the same molecule?
A: Its growth inhibition is 73.5% (active).

Q: And the growth inhibition ([11]; at 100.0 µM)?
A: Its growth inhibition is 98% (active).

Q: And the growth inhibition ([12]; at 1.2 µM)?
A: Its growth inhibition is -10%.

Q: What about the growth inhibition ([12]; at 3.7 µM) of the same molecule?
A: The growth inhibition was -5%.

Q: And the growth inhibition ([12]; at 11.0 µM)?
A: Its growth inhibition is -1%.

Q: And the growth inhibition ([12]; at 33.0 µM)?
A: The growth inhibition was 62%.

Q: And the growth inhibition ([12]; at 100.0 µM)?
A: Its growth inhibition is 98% (active).

Q: What about the growth inhibition ([13]; at 1.2 µM) of the same molecule?
A: The growth inhibition was -19%.

Q: And the growth inhibition ([13]; at 3.7 µM)?
A: The growth inhibition was -22%.

Q: What about the growth inhibition ([13]; at 11.0 µM) of the same molecule?
A: The growth inhibition was -18%.

Q: And the growth inhibition ([13]; at 33.0 µM)?
A: The growth inhibition was 66%.

Q: What about the growth inhibition ([13]; at 100.0 µM) of the same molecule?
A: The growth inhibition was 97% (active).

Q: And the growth inhibition ([14]; at 1.2 µM)?
A: Its growth inhibition is -25%.

Q: And the growth inhibition ([14]; at 3.7 µM)?
A: The growth inhibition was -33%.

Q: And the growth inhibition ([14]; at 11.0 µM)?
A: Its growth inhibition is -17%.

Q: What about the growth inhibition ([14]; at 33.0 µM) of the same molecule?
A: Its growth inhibition is 78% (active).

Q: What about the growth inhibition ([14]; at 100.0 µM) of the same molecule?
A: Its growth inhibition is 98% (active).

Q: What about the growth inhibition [15, 17] of the same molecule?
A: Its growth inhibition is -13%.

Q: What about the growth inhibition [15, 18] of the same molecule?
A: Its growth inhibition is 80% (active).

Q: And the growth inhibition ([15]; at 50.0 µM)?
A: The growth inhibition was 62.6%.

Q: And the growth inhibition ([16]; at 1.2 µM)?
A: The growth inhibition was -15%.

Q: And the growth inhibition ([16]; at 3.7 µM)?
A: The growth inhibition was -7%.

Q: And the growth inhibition ([16]; at 11.0 µM)?
A: Its growth inhibition is 25%.

Q: What about the growth inhibition ([16]; at 33.0 µM) of the same molecule?
A: The growth inhibition was 76% (active).

Q: And the growth inhibition ([16]; at 100.0 µM)?
A: The growth inhibition was 98% (active).
